Screen size: about 220,000 compounds; about 830 (0.38%) were called active.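 The calls were made as follows: active = compound inhibiting the enzyme by more than half at any dose during confirmatory dose-response retesting; inconclusive = strong single-dose inhibitors picked by rank but not retested; inactive = the rest.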 The list is a sample of the results. Results with a measured potency or affinity are listed apart. Non-standard residues stand in square brackets, D forms with d. Residues, ends and D or L forms follow the SMILES beside them. ξ: configuration not given here. *: point of attachment. Cbz = O=C(OCc1ccccc1)*; OBn = c1ccc(CO*)cc1; ξP = O=C(O)C1CCCN1
biological target: Leucine aminopeptidase (Plasmodium falciparum (isolate 3D7)) (UniProt Q8IL11); test: P. falciparum M17LAP inhibitors, primary screen, biochemical, fluorogenic H-Leu-NHMec substrate, 1536-well (AID 1619); conditions: recombinant M17LAP, H-Leu-NHMec fluorogenic kinetic assay; at 30 µM; stronger effect = higher value;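 also: plate controls were full reaction with DMSO carrier for no effect and no enzyme background for full effect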
Sequence (Q8IL11 whole entry, looked up): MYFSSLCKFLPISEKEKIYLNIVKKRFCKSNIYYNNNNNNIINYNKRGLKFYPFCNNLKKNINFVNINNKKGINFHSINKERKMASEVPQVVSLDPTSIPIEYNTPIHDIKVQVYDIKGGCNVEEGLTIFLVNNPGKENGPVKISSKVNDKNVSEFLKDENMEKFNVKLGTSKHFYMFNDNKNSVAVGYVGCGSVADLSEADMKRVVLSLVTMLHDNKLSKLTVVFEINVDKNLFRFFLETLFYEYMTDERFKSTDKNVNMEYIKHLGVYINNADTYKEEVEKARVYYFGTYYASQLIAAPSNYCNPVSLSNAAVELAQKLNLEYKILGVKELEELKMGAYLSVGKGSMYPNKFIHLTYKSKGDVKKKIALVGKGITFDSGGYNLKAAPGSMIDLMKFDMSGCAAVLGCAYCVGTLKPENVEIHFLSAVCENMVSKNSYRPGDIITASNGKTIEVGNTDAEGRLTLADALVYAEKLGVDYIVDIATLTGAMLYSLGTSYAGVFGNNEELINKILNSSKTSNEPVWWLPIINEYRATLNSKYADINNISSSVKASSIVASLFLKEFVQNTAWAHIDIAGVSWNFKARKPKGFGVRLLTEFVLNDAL

inhibition, inactive:
CN1CCN(C(=O)C2=C[C@@H](c3ccccc3)C[C@@H](OCCCCO)O2)CC1 2.48%
COc1ccc(Br)cc1/C=N/Nc1cccc(C(=O)O)c1 25%
C=CCOc1c(CNc2cccc(C(=O)O)c2)cccc1OC 1.85%
O=C(NNC(=O)C1[C@H]2CCCC[C@@H]12)Nc1cccc2ccccc12 (stereo partly drawn) 0.58%
C/C(=N/OC(=O)c1c(F)cccc1F)c1nccs1 -5.2%
CC(=O)C1=C(O)C(=O)N(c2ccc(Br)cn2)C1c1ccc(F)cc1 (stereo not drawn) 20.5%
O=C(CNC(=O)OCc1ccccc1)NCC(=O)N1CCCC1C(=O)OCc1ccccc1 (stereo not drawn) (Cbz-Gly-Gly-[ξP]-OBn) 2.1%
O=C(O)CCC(=O)N1CCC[C@H]1C(=O)O 3.33%
Cc1ccc(C(=O)CN(C(=O)c2ccc(Cl)c(Cl)c2)N2C(=O)C3C4C=CC(C4)C3C2=O)cc1 (stereo not drawn) -2.9%
Cc1ccc(NC(=O)CSc2ncn(-c3ccccc3)n2)cc1C 3.12%
O=C(CSc1ncccn1)Nc1ccc2c(c1)CCC2 -3.11%
CCCc1cc(=O)[nH]c(SCC(=O)Nc2ccc3c(c2)CCC3)n1 19.8%
Cc1ccc(NC(=O)CSc2ncc3ccccn23)cc1C -1.12%
O=C(CSc1ncc(S(=O)(=O)c2ccccc2)c(=O)[nH]1)Nc1ccccc1Cl 28.8%
Cc1ccc2nc(SCC(=O)Nc3ccc4c(c3)CCC4)[nH]c2c1 -0.04%
COc1cccc(NC(=O)CSc2ncc(S(=O)(=O)c3ccccc3)c(=O)[nH]2)c1 9.3%
O=C(CSc1nc(-c2ccco2)cc(C(F)(F)F)n1)Nc1ccc2c(c1)CCC2 15.2%
COc1cc(/C=C/C(=O)c2c(O)cc(C)oc2=O)cc(OC)c1O 23.1%
CCOC(=O)c1sc(NNC(=O)c2ccc(F)cc2)nc1C 4.21%
CC(=O)c1cc(-c2ccccc2)n(CC(=O)N2CCC(N3CCCCC3)CC2)c1C 5.06%
CCOCc1nc(C)c(Cl)c(NS(=O)(=O)c2ccc(N)cc2)n1 -2.71%
CCCCCCCCn1c(N2CCN(c3cccc(Cl)c3)CC2)nc2c1c(=O)[nH]c(=O)n2C 0.06%
COc1ccc(NC(=O)CSc2nc3c(c(=O)[nH]2)CCC3)cc1OC 7.54%
CCCn1c(SCC(=O)Nc2ccc3c(c2)CCC3)n[nH]c1=O 24.5%
Cc1ccc(NC(=O)CSc2n[nH]c(-c3ccncc3)n2)cc1C 13.3%
COc1ccc2nc(SCC(=O)Nc3ccc4c(c3)CCC4)[nH]c2c1 5.26%
CCOC(=O)c1ccc(NC(=O)CSc2nc(SC)ns2)cc1 4.11%
COc1ccc(C(=O)CNc2ccc(C)cc2C)cc1 -4.8%
O=C(CSc1nc2nn(-c3ccccc3)c(=O)c-2c2n1CCCCC2)NCCc1ccccc1 -13.9%
O=C(Nc1cc2c(oc1=O)CCCC2=O)c1ccccc1 1.43%
COc1cccc(C2C(C(=O)Nc3ccccc3)=C(C)N=c3s/c(=C/c4ccc(OCC(=O)O)cc4)c(=O)n32)c1 (stereo not drawn) 55.7%
CC1=C(C(=O)Nc2ccccc2)C(c2ccc(Cl)cc2)n2c(s/c(=C/c3cccc(OCC(=O)O)c3)c2=O)=N1 (stereo not drawn) 4.09%
N=C1N(/N=C/c2ccccc2)C(=Nc2ccccc2)C(=S)N1c1ccccc1 16.1%
O=C1CC(N2CCC(c3nc4ccccc4s3)CC2)C(=O)N1Cc1ccccc1 (stereo not drawn) -10.9%
CCN(c1ccccc1)S(=O)(=O)c1ccc2[nH]c(=O)[nH]c2c1 -1.87%
Cc1cccc(N(C)S(=O)(=O)c2ccc3[nH]c(=O)c(=O)[nH]c3c2)c1 53.7%
O=C(CSc1ccc2nnc(-c3ccccn3)n2n1)Nc1ccc2c(c1)OCO2 7.14%
CCOC(=O)N1CCC(NC(=O)C2CCCN(S(C)(=O)=O)C2)CC1 (stereo not drawn) 5.41%
COCCOC(=O)C1=C(C)NC(=O)NC1c1c(F)cccc1Cl (stereo not drawn) -12.3%
O=C(Cn1cc([N+](=O)[O-])cn1)Nc1cccnc1 1.1%
CCOC(=O)c1c(NC(=O)C2CC=CCC2C(=O)O)sc(C)c1CC (stereo not drawn) 5.22%
Cc1sc(NC(=O)c2cccs2)c(C(=O)OC(C)C)c1C 9.67%
CC(=O)Nc1sc(C)c(C)c1C(=O)OC(C)C 14.2%
COC(=O)c1c(NC(=O)C2CC=CCC2C(=O)O)sc(C(N)=O)c1C (stereo not drawn) 51.5%
COc1ccc(CCNC(=O)C2CC(=O)N(c3ccc(Br)cc3)C2)cc1OC (stereo not drawn) 3.2%
Cc1ccnc2ccc(SC(F)(F)F)cc12 1.01%
Cc1cc(C(F)(F)F)nc(SCC(=O)Nc2ccccc2)n1 -7.44%
Cn1ccnc1SCC(=O)Nc1cccc(C(F)(F)F)c1 15.9%
Cc1cccc(NC(=O)CSc2nc(N)cc(N)n2)c1 34.4%
COC(=O)c1cccc(NC(=O)CSc2nnc(C)n2C)c1 12.6%
COc1cccc(NC(=O)CSc2nc(N)cc(N)n2)c1 47.2%
CC(=O)c1cccc(NC(=O)CN2C(=O)C3C4C=CC(C4)C3C2=O)c1 (stereo not drawn) 31.7%
CCOC(=O)c1ccc(NC(=O)CN2C(=O)C3C4C=CC(C4)C3C2=O)cc1 (stereo not drawn) 28.7%
COC(=O)c1cccc(NC(=O)COC(=O)CSc2nc(C)cc(C)n2)c1 5.31%
CCCNC(=O)Nc1ccc(C(F)(F)F)cc1 6.33%
CC1(C)CC(=O)c2cnc(NC(=O)CSc3nc4ccccc4o3)nc2C1 8.26%
NC(=O)c1cc(-c2ccncc2)nc2ccc(Cl)cc12 8.6%
Cn1c(=O)n(C)c2cc(S(=O)(=O)Nc3ccccc3O)ccc21 -0.99%
C/C(=C1/SC(N2CC(C)OC(C)C2)=NC1=O)c1ccccc1 (stereo not drawn) 1.49%
Cc1ccc(S(=O)(=O)Nc2nc(C)cc(NCCN)n2)cc1 -5.52%
CCOC(=O)N1CCN(CCC(=O)Nc2ccc(OC)cc2)CC1 5.12%
Cc1cc(C)c(S(=O)(=O)Nc2cccc3nsnc23)c(C)c1 3.04%
Cc1ccc2nsnc2c1S(=O)(=O)Nc1cccc2nsnc12 2.26%
COC(=O)c1cc(C#N)c(NCc2ccccc2)nc1C -1.82%
Cc1nn(C)cc1CN(C)C(=O)c1cc(COc2ccc(F)cc2F)on1 -16.1%
O=C1OCC2OC(O)C(O)C(O)C2OC(=O)c2cc(O)c(O)c(O)c2-c2c(O)c(O)c3oc(=O)c4c(c(O)c(O)c5oc(=O)c2c3c54)-c2c1cc(O)c(O)c2O (stereo not drawn) 20.8%
COc1cccc(NC(=O)Cn2c(=O)n(CCC(=O)NCc3ccco3)c(=O)c3ccccc32)c1 -7.32%
CCn1c(N2CCN(CC(=O)c3c(C)n(C)c4ccccc34)CC2)nc2c1c(=O)[nH]c(=O)n2C 16.3%
CN(Cc1nc(Cc2ccccc2F)no1)CC1(N2CCOCC2)CCCCC1 -3.08%
CN(Cc1cc2ccccc2[nH]c1=O)C(=O)COc1ccccc1 -2.37%
O=C1C2CC=C(Cl)CC2C(=O)N1CCC[n+]1ccccc1 (stereo not drawn) -3.64%
O=C1C2CC=C(Cl)CC2C(=O)N1CCc1ccccc1 (stereo not drawn) 51.8%
CCOC(=O)N1CCN(C(c2ccc(F)cc2)c2sc3nc(C)nn3c2O)CC1 (stereo not drawn) -1.83%
C=CCO/N=C(\C)c1c(O)c(C)c(-c2ccccc2)n(-c2ccccc2)c1=O 54%
C/C(=N/O)c1c(O)c(C)c(-c2ccccc2)n(-c2ccccc2)c1=O 46.8%
CC(=O)c1c(O)c(C)c(-c2ccccc2)n(-c2ccccc2)c1=O 31.5%
CCO/N=C(/C)c1c(O)c(C)c(-c2ccccc2)n(-c2ccccc2)c1=O 45.5%
COc1cc(/C=N/NC(=O)c2sc(N)c(C#N)c2C)ccc1O 3.64%
COc1ccc(Cn2c(SC)nc3ccccc32)cc1[N+](=O)[O-] -7.5%
CCCn1nnc(NC(=O)c2ccc(Br)cc2)n1 -4.35%
Cc1ccsc1/C=N/NC(=O)CSCc1ccc(Cl)cc1 3.08%
Cc1cc(C)c(S(=O)(=O)Nc2c(C)[nH]c(=O)[nH]c2=O)c(C)c1 -3%
Cc1cccc2cc(CN(Cc3ccc(F)cc3)C(=O)N3CCOCC3)c(=O)[nH]c12 6.9%
CN1/C(=C\C(=O)CSc2nnc(NCc3ccccc3)s2)C(C)(C)c2ccccc21 -5.09%
CC1CCCC(C)N1C(=O)CSc1nnc(NC(=O)c2cccs2)s1 (stereo not drawn) 35.8%
COc1cccc(Nc2nnc(SCC(=O)N3CCOCC3)s2)c1 31.6%
O=C(Cc1cccs1)Nc1nnc(SCC(=O)N2CCCCC2)s1 4.31%
COc1ccccc1Nc1nnc(SCC(=O)N2CCCC2)s1 28.9%
CN1/C(=C\C(=O)CSc2nnc(N)s2)C(C)(C)c2ccccc21 30.2%
COc1ccc(NC(=O)COC(=O)C2=COCCO2)cc1OC -5.64%
O=C(CN1CCCCC1)NC(=O)NCc1ccccc1 -1.39%
C=CCNC(=O)C(=O)c1cccn1-c1ccsc1C(=O)OC 1.96%
CCOP(=O)(OCC)C(Nc1cccc([N+](=O)[O-])c1)c1ccccc1 (stereo not drawn) -1.19%
